# Screening results: PubChem BioAssay, several laboratories
# Mdm2-MdmX inh: inhibitors of human Mdm2/MdmX interaction; O15151+Q00987; SaOS-2 split-luciferase Mdm2/MdmX complementation, luminescence; 3% of 330,000 active; inhibition, % at 8 µM;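 active means inhibition of at least 50% at 8 µM in the primary screen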
# Target sequence (O15151 whole entry, looked up): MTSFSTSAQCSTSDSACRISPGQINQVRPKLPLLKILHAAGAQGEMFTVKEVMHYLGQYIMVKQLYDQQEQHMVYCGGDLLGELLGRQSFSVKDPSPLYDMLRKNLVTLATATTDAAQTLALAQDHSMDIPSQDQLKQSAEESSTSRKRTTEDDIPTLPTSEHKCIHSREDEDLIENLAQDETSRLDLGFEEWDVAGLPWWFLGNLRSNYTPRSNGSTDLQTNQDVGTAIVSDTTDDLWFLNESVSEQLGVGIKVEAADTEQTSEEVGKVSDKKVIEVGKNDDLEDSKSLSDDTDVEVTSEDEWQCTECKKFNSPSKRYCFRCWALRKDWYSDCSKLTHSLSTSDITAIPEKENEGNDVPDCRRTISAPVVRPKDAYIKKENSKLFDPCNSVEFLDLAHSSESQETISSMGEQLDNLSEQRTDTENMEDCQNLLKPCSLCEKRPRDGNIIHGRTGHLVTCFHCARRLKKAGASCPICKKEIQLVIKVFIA
# Target sequence (Q00987 whole entry, looked up): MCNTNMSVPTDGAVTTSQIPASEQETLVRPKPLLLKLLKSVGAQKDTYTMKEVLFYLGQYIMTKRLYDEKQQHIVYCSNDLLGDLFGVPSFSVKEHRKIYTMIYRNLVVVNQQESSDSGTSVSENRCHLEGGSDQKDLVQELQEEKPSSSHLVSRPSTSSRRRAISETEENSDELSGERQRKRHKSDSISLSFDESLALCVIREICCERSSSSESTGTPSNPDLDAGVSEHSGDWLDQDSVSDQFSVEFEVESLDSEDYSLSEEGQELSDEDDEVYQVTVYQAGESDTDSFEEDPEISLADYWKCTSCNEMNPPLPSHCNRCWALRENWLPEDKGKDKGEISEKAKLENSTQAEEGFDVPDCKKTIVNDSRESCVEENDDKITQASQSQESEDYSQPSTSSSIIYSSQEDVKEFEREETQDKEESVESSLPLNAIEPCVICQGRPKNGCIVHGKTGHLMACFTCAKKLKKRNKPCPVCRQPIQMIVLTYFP
# SKKanGAS inh: inhibitors of SKKanGAS S. pyogenes growth in kanamycin (SK-promoter or general growth effect); 1.3% of 300,000 active; BacTiter-Glo, 6 h; AID 1662; inhibition, % at 7.5 µM;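 active means mean replicate score, as percent of positive control median, at least 50; inconclusive means mean below 50 but one replicate at or above 50; inactive means mean and every replicate below 50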;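 further: strain carries kanamycin resistance gene driven by streptokinase promoter and grows in 40 µg/ml kanamycin; loss of luminescence reflects streptokinase promoter inhibition or plain growth inhibition; 0% = median of DMSO wells and 100% = positive control at its reference dose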
# CSC inhib: blocks cancer stem cells | 1.1% of 300,000 active | cancer stem cell-like cells viability, luminescence | inhibition, % at 7.5 µM; in the data active means inhibition above about 75%; inconclusive means no clear call, values can overlap the other calls; tested in HMLE shEcad cells
# Calb FLC: affects C. albicans growth with fluconazole; 0.57% of 300,000 active; growth inhibition, % (concentration not given with the values); AID 1979; C. albicans CaCi-2 (fluconazole-resistant clinical isolate) + fluconazole, Alamar Blue growth, 48 h;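 active means growth inhibition above about 58% in most replicates, limit read from the data, passing the limit was not always enough; inconclusive means exactly half the replicates above a set limit; inactive means most replicates below a set limit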;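 further: all wells also contain fluconazole at 8 µg/ml as a sub-toxic cotreatment; 0% = median of DMSO wells and 100% = median of geldanamycin control wells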
# Beta cell apopt: beta cell apoptosis inhibition; INS-1E cytokine-induced death, ATP luminescence, 48 h; percent of positive-control rescue, neutral wells zero; protection from apoptosis, % (no concentration beside the values); 0.8% of 300,000 active;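 active means Every replicate reaches about 75%, or at least half do and their mean reaches it too, limit read from the data; inconclusive means At least half of replicates reach the limit but their mean does not; inactive means Under half of replicates reach the limit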;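 further: 0% = cytokine-treated negative control wells and 100% = positive control rescue; higher means more ATP so stronger rescue from cytokine killing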
# MPTP inh: inhibitors of mitochondrial permeability transition pore | isolated mouse mitochondria, Ca2+ swelling absorbance, 30 min | inhibition, % at 10 µM | 1.4% of 360,000 active;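 active means inhibition of 50% or more, scaled per plate between neutral and stimulator controls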;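 further: 0% = DMSO wells given calcium and 100% = 1 mM EGTA wells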
# Mdm2 MdmX conf: confirmation of human Mdm2/MdmX interaction inhibitors | inhibition, % at 8 µM | shares compounds with Mdm2-MdmX inh | Mdm2-MdmX binding, luminescent assay | 55% of 10,000 active; in the data active means inhibition above about 40%
# FLuc counter: full-length luciferase inhibition in Mdm2/MdmX counter-screen. shares compounds with Mdm2-MdmX inh. SaOS-2 full-length luciferase counterscreen, luminescence. inhibition, % at 8 µM. 77% of 6,200 active. AID 504607;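 active means mean inhibition at 8 µM reaching about 37%, which flags the compound as non-specific, limit read from the data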;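 further: p53-null SaOS-2 cells with luciferase driven by a doxycycline-inducible promoter; compound on cells about two nights before reading with doxycycline added after day one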
# * = called active by the depositor; u = inconclusive; x = no result given. Shown are actives, neighbours in structure and some others; about 5.4% of the full set was active somewhere.
SMILES,Mdm2-MdmX inh,SKKanGAS inh,CSC inhib,Calb FLC,Beta cell apopt,MPTP inh,Mdm2 MdmX conf,others
CCOC(=O)c1ccc(NC(=O)N2CCCCC2)cc1,-16,14,1,-10,1,-2,x,
CC(=O)c1cccc(NC(=O)c2ccc(N(Cc3ccccc3)S(C)(=O)=O)cc2)c1,20,-3,-1,-3,0,0,x,
CCOC(=O)CNC(=O)CSc1nnc(NC(=O)c2ccc(C)cc2)s1,54*,6,2,-8,0,-2,41*,FLuc counter=68*
CCOC(=O)C1=C(C)NC(C)=C(C(=O)OCC)C1C(=O)OCC(=O)Nc1ccc(NC(C)=O)cc1,x,x,x,x,x,0,x,
CCOC(=O)CSc1n[nH]c(=S)s1,4,-3,7,-10,3,1,x,
CCN(CC(=O)NCc1ccc(F)cc1)C(=O)/C=C/c1ccc(OC)cc1,6,-3,-2,-11,-4,-2,x,
COC(=O)c1[nH]c2c(c1C)C(=O)CC(c1cccc(OC)c1)C2 (configuration not stated),54*,1,67,-3,31,0,59*,FLuc counter=92*
CCN1CCN(Cc2ccc(NC(=O)c3ccc(C)c(/C=C/c4cnc(Nc5cc(N6CCNCC6)nc(C)n5)cn4)c3)cc2C(F)(F)F)CC1,88*,61*,28,-4,5,-4,55*,FLuc counter=37*
CCOC(=O)c1ccc(NC(=O)Cn2cccc2)cc1,1,7,x,32,-2,1,x,
c1ccc(NC2=NCCN2CC2CCCCCC2)cc1,16,x,-16,x,-9,0,x,
CC1CCCCC1NC(=O)COc1ncnc2sccc12 (configuration not stated),x,x,x,x,x,1,x,
COc1c(OC)c(O)c2c(=O)c(O)c(-c3ccccc3)oc2c1OC,81*,1,5,8,-2,3,35,
COc1ccc(-c2cc(-c3cccs3)c(C#N)c(SCC(=O)NCc3ccccc3)n2)cc1,61*,1,5,-6,19,0,12,
COCCOC1CCN(C(=O)c2cc(COc3ccc(-n4cncn4)cc3)on2)CC1,13,-4,7,-4,-4,-2,x,
COc1ccc(CC(=O)Nc2ccc(S(=O)(=O)N(C)C3CCN(C)CC3)cc2)cc1,12,x,x,x,x,-1,x,
Cc1ccc(-n2c(C)cc(/C=c3/sc4nc5ccccc5n4c3=O)c2C)cc1,82*,10,-8,11,1,x,61*,FLuc counter=28
CCOC(=O)c1cc(-c2ccccc2)sc1NC(=O)COC(=O)c1ccc(Cl)c(S(N)(=O)=O)c1,54*,2,18,-2,5,0,82*,FLuc counter=88*
CCOC(=O)c1cc(-c2cc3ccccc3o2)n[nH]1,-13,-3,8,-15,1,0,x,
COc1ccc(CNC(=O)C(C)N(Cc2ccccc2OC)C(=O)c2snc(C(N)=O)c2N)cc1 (configuration not stated),15,0,-6,0,0,-1,x,
CNC(=O)c1[nH]cnc1C(=O)N[C@@H](Cc1ccccc1)C(=O)OC(C)(C)C,11,3,x,5,0,2,x,
CCN(CC)C(=O)c1cccc(-c2csc(C(O)(c3ccccc3)C(F)(F)F)n2)c1 (configuration not stated),x,x,x,x,x,-4,x,
Cc1c(C#N)c(N)nc2c3c(sc12)NC(=O)CC3c1ccc(Cl)cc1 (configuration not stated),92*,-9,-15,28,0,3,24,
CN(Cc1ccccc1)C(=O)COc1ccc(N(C)S(=O)(=O)c2ccc(F)cc2)cc1,3,-5,2,0,-1,2,x,
CCCNC(=O)c1ccc(N2CCC3(CC2)CC(c2cccc(Br)c2)=NO3)c(NC(=O)c2ccc(Cl)c([N+](=O)[O-])c2)c1,61*,24,12,2,-1,1,12,
O=C(Nc1cccc(Cl)c1)c1nc[nH]c1C(=O)NCCN(CCNC(=O)c1[nH]cnc1C(=O)Nc1cccc(Cl)c1)CCNC(=O)c1[nH]cnc1C(=O)Nc1cccc(Cl)c1,75*,x,x,x,3,0,24,
SMILES,Mdm2-MdmX inh,SKKanGAS inh,CSC inhib,Calb FLC,Beta cell apopt,MPTP inh,Mdm2 MdmX conf,others
Cc1cc(=O)[nH]c2c(C)c(N)ccc12,-21,3,x,-3,-3,2,x,
CSc1cc(-c2ccccc2)n(Cc2c(Cl)cccc2Cl)c(=O)c1C#N,66*,0,59,-6,2,0,51*,FLuc counter=69*
Nc1ccc(-c2cc3ccccc3oc2=O)cc1,52*,-3,4,-36,x,-2,30,FLuc counter=45*
Cc1nnc(NC(=O)CSc2nc(C(C)C)nc3ccccc23)s1,76*,2,62,3,1,-1,63*,FLuc counter=44*
COc1ccc2oc(C(=O)Nc3ccc(S(=O)(=O)N(C)C4CCN(C)CC4)cc3)c(C)c2c1,96*,-1,8,10,24,-1,46*,FLuc counter=47*
Cc1cccc(N2CCN(C(=O)c3ccc(S(=O)(=O)N(C)c4ccccc4)cc3)CC2)c1C,67*,x,57,x,-4,0,59*,FLuc counter=61*
C[C@H](CO)N1C[C@H](C)[C@@H](CN(C)S(=O)(=O)c2cccs2)Oc2c(NC(=O)Nc3ccccc3)cccc2C1=O,23,x,0,x,-3,2,x,
CC1=C(C(=O)OC2CCCCCCC2)C(c2cc3c(cc2Br)OCO3)CC(=O)N1 (configuration not stated),78*,43,118*,8,16,-2,28,
O=C1/C(=C\c2ccc(-c3ccccc3Cl)o2)SC(=S)N1CC1CCCO1 (configuration not stated),13,6,3,-2,-10,3,x,
N#Cc1cc(Oc2cccc3cccnc23)c(-n2nnc3ccccc32)cc1C#N,62*,7,5,1,10,-2,18,
CC(=O)N1c2ccc(C)cc2Sc2c1ccc1ccccc21,x,x,x,x,x,0,x,
CCC1CCCCN1C(=O)c1ccc2c(c1)C(=O)N(c1ccc(C)cc1)C2=O (configuration not stated),24,-17,x,-5,1,-1,x,
CSc1nc(-c2ccccc2)c2cc(Cl)ccc2n1,11,x,-4,x,2,0,x,
CC(C)C(=O)c1cn(CC(=O)NCc2ccco2)c2ccccc12,-15,22,-5,-8,2,-2,x,
COc1ccc(NC(=O)N(C)C[C@H]2Oc3ccc(NS(=O)(=O)c4cccs4)cc3C(=O)N([C@@H](C)CO)C[C@@H]2C)cc1,-10,x,x,x,-3,-2,x,
CCCC(=O)N1CCN(c2ccc(NC(=O)c3cc4ccccc4o3)cc2Cl)CC1,100*,37,90*,-1,68,1,59*,FLuc counter=13
COC(=O)c1nn(-c2ccccc2)c(Cl)c1/C=N/O,19,2,12,u,2,0,x,
CC(C)n1cnc2c(N(C)c3cccc(Cl)c3)nc(N(CCO)CCO)nc21,19,-4,7,1,-6,-2,x,
COc1cc(/C=N/N=C(N)N)ccc1OCc1ccc(Cl)cc1,101*,11,50,-3,98*,4,50*,FLuc counter=127*
CC(C)(C)c1ccc(S(=O)(=O)NCCN2CCOCC2)cc1,x,x,x,x,x,0,x,
